# FBW7 act: human FBW7 E3 ligase activation, primary screen; Q969H0; AlphaScreen FBW7–phospho-cyclin E peptide binding, activator screen; normalized activity (activation), % at 26.1 µM; hit rate 0.13% among 650,000; in the data active = normalized activity above about 1.9%;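 note: purified mutant Fbw7 with reduced substrate affinity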
# MITF inh: human MITF inhibition, primary screen; O75030; AlphaScreen MITF homodimerization, bead proximity signal; inhibition, % at 2.6 µM; hit rate 0.91% among 650,000; in the data active = inhibition above about 50%;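 note: 0% = vehicle wells with protein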
# TEAD-YAP inh: TEAD-YAP interaction inhibition; inhibition, % at 9.12 µM; HEK-TIYL cells, TEAD-Gal4/YAP UAS-luciferase luminescence; hit rate 1.4% among 640,000; in the data active = inhibition above about 32%;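 note: 0% = median of test compound wells and 100% = reference inhibitor wells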
# GPR151 ag: activates the human receptor GPR151; hit rate 1% among 650,000; activation, % at 11.2 µM; PathHunter beta-arrestin GPR151 cells, luminescence; AID 1508602; in the data active = activation above about 4.9%;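 note: 0% = median of compound wells and 100% = cells with positive control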
# Target sequence (Q8TDV0 whole entry, looked up): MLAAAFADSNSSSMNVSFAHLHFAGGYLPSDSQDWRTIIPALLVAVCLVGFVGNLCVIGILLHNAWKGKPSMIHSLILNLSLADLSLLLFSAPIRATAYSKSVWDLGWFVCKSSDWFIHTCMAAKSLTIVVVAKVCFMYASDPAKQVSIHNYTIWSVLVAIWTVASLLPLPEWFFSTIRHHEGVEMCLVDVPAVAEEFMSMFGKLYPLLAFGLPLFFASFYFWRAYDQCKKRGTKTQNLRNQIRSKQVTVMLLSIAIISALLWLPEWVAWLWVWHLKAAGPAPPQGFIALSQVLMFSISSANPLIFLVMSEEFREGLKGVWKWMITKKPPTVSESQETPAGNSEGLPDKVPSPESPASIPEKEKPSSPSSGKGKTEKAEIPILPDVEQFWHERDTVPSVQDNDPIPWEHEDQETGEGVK
# MITF confirm: confirmation of human MITF inhibitors. shares compounds with MITF inh. AlphaScreen MITF homodimerization, biotin/His-MITF beads. inhibition, % at 2.6 µM. hit rate 16% among 4,700. AID 1259372;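 active = inhibition above a cutoff derived from the DMSO control wells, cut at about 28% in these data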;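 note: 0% = MITF dimer wells with DMSO only; inhibitors lower the bead chemiluminescence by keeping MITF from dimerizing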
# AS interf DR: counter-screen: compounds optically interfering with AlphaScreen; shares compounds with MITF inh; AlphaScreen optical interference counterscreen, cell-free; IC50, µM; hit rate 6% among 480; AID 1259373; call rule not given here
# AS interf ctr: counter-screen: compounds optically interfering with AlphaScreen; hit rate 7.6% among 4,700; shares compounds with MITF inh; LysRS AlphaScreen counterscreen, signal interference, triplicate; AID 1259376; inhibition, % at 2.6 µM;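 active = inhibition above a cutoff derived from the DMSO control wells, cut at about 30% in these data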
# An asterisk follows results filed as active; nt = not tested or not shown. Most compounds without a hit are left out; they make up all but 3.4% or so of the library.
SMILES,FBW7 act,MITF inh,TEAD-YAP inh,GPR151 ag,MITF confirm,AS interf ctr,others
O=C(OCC1CCCN2CCCCC12)c1ccc([N+](=O)[O-])cc1[N+](=O)[O-] (stereo not given),0.1,-7.5,15.3,-0.6,nt,nt,
CCn1c(Cc2ccccc2)nnc1SCC(=O)NC(C)(C)C,-0.1,-1.8,-16.7,1.6,nt,nt,
CN(Cc1ccccc1)C1CCN(Cc2ccccc2[N+](=O)[O-])CC1,-0.1,59.0*,4.2,0.0,-3.2,4.4,
O=C(CN1C(=O)c2ccccc2C1=O)NC1CCCCC1,-0.2,52.7*,-0.9,0.8,-2.0,4.4,
O=C(C1CCNCC1)N1CCN(Cc2ccc3c(c2)OCO3)CC1,-0.4,56.5*,-6.2,-0.3,9.0,13.1,
CCOC(=O)C1CCN(Cc2c(Cl)cccc2Cl)CC1,-0.2,27.7,-15.8,0.0,nt,nt,
O=C1NCC(c2ccccc2)C1C(=O)N/N=C\c1cc(Cl)ccc1O (stereo not given),-0.5,10.3,23.2,-0.2,nt,nt,
COc1cccc(CNC(=O)c2ccc(N3CC4CC(C3)c3cccc(=O)n3C4)c(NS(=O)(=O)c3ccc4c(c3)OCCO4)c2)c1 (stereo not given),-0.7,8.8,-4.3,-1.6,nt,nt,
C[C@H]1NC(=O)[C@H]2CN(C(=O)NC3CCCCC3)CCN2C1=O,-0.3,74.6*,-2.6,-0.5,74.4*,-9.4,AS interf DR=>6.48
CCc1ccc(CN2CCN(S(=O)(=O)c3ccc(F)cc3)CC2)cc1,0.6,47.5,-0.2,0.6,nt,nt,
COc1cccc(C(=O)Nc2cc(-c3nc4ccc(C)cc4o3)ccc2C)c1,0.0,7.7,-3.7,-0.5,nt,nt,
C=CCN(c1ccccc1)S(=O)(=O)c1ccc2[nH]cc(C(=O)O)c(=O)c2c1,-0.1,57.1*,6.2,-0.4,11.5,-4.3,
O=[N+]([O-])c1ccccc1CN1CCC(N2CCN(c3ccccc3)CC2)CC1,-0.1,82.8*,1.5,0.3,2.4,5.0,
CCCc1cc2c(=O)c(-c3ccc4c(c3)OCO4)c(CC)oc2cc1O,-0.2,-7.8,9.9,1.7,nt,nt,
O=C(O)c1cccc(N2C(=O)CC(Nc3ccc(N4CCOCC4)cc3)C2=O)c1 (stereo not given),-0.3,70.4*,-4.7,-1.6,68.6*,3.8,AS interf DR=>6.56
Cc1cc(Cl)ccc1OCC(=O)NCCCN(C)C,0.0,1.4,-1.1,1.3,nt,nt,
O=C(Nc1ccccc1C(=O)OC1CCCCCCCCCCC1)c1ccccc1,0.1,2.2,4.4,-5.4,nt,nt,
Cc1cc(=O)[nH]c2nnc(SCC(=O)NCc3ccc4c(c3)OCO4)n12,0.6,12.5,7.9,-1.7,nt,nt,
Cc1nc(C)c(C(=O)Nc2ccc(Br)cc2)o1,0.4,55.9*,1.9,-1.1,7.2,20.5,
COc1ccccc1CN1CCN(CC2CC3C=CC2C3)CC1 (stereo not given),-0.2,68.7*,8.6,0.2,-15.0,5.5,
CC1CN(Cc2ccccc2Cl)CC(C)O1 (stereo not given),0.5,80.3*,2.9,0.4,-2.0,6.5,
CC(C(=O)N1CCCCC1)N(C)CC(=O)Nc1ccc(F)c(F)c1F (stereo not given),-0.1,68.7*,5.7,0.0,9.1,14.3,
O=C(NCCc1ccc(O)cc1)c1cccc(-c2cccs2)c1,0.2,51.9*,4.4,1.0,40.7*,4.4,AS interf DR=>6.26
O=C(CCCn1c(SCC(=O)NC2CCCC2)nc2ccccc2c1=O)NCCCN1CCOCC1,0.5,56.8*,-5.4,-0.4,-15.6,-7.5,
O=C(/C=C1\SC(=O)N(CC(=O)Nc2ccc(F)cc2)C1=O)Nc1ccc(F)cc1,0.2,10.9,-12.0,-0.5,nt,nt,
SMILES,FBW7 act,MITF inh,TEAD-YAP inh,GPR151 ag,MITF confirm,AS interf ctr,others
COC(=O)Cn1cnc2c1c(=O)[nH]c(=O)n2C,-0.1,6.5,3.4,-1.1,nt,nt,
O=C(Nc1ccc(S(=O)(=O)N2CCCCCC2)cc1)c1ccccc1Cl,-0.1,1.9,-14.9,-0.4,nt,nt,
COc1ccccc1C1C=C(c2cccnc2)Nc2nc3ccccc3n21 (stereo not given),0.1,10.2,15.8,-3.0,nt,nt,
CCOc1cc(/C=C2/C(=N)N3N=C(CC(C)C)SC3=NC2=O)cc(Cl)c1OCCOc1ccc(C)cc1,0.2,-12.5,-12.6,0.3,nt,nt,
Cc1ccc(CN2CCN(S(=O)(=O)c3ccccc3[N+](=O)[O-])CC2)cc1,-0.5,58.3*,8.2,2.3,12.4,20.7,
COc1cc(C(=O)N2CCN(Cc3ccccc3C)CC2)cc(OC)c1OC,0.2,60.5*,0.7,-1.1,38.5*,11.2,AS interf DR=>5.62
C=C(C)CSc1nnc2n(-c3ccccc3C)c(=O)c3c4c(sc3n12)CCCC4,-0.1,69.7*,5.0,0.0,-2.5,-3.3,
COC(=O)Cc1c(C)c2ccc(OCC(N)=O)c(C)c2oc1=O,0.1,73.0*,-2.2,-0.6,11.6,9.8,
CC1=Nc2cc(C(=O)NCCN3CCOCC3)ccc2Sc2ccc(Cl)cc21,0.2,9.2,0.5,-0.7,nt,nt,
COc1cccc(CN2CCN(Cc3cccs3)C(CCO)C2)c1 (stereo not given),-0.1,-3.2,-5.2,0.2,nt,nt,
CCC(C)NCCOCCOc1ccc(I)cc1 (stereo not given),0.0,54.7*,-5.9,0.2,2.4,13.6,
CCc1ccc(N2C(=O)C(Cl)=C(NC3CCCCC3)C2=O)cc1,0.0,64.3*,-4.3,1.6,-5.4,5.9,
O=C(Cn1ccc2ccccc2c1=O)NCC(=O)Nc1cccc(C(F)(F)F)c1,0.2,14.1,14.0,-0.5,nt,nt,
CC1Cc2cc(S(=O)(=O)CCC(=O)Nc3ccccc3)ccc2N1C(=O)C1CC1 (stereo not given),-0.2,-2.5,5.1,0.1,nt,nt,
CN1CCCN(Cc2cccc3ccccc23)CC1,0.3,51.5*,-6.3,-1.3,21.5,14.5,
COc1ccc(CN2CCN(S(=O)(=O)c3ccc([N+](=O)[O-])cc3)CC2)cc1OCc1ccccc1,-0.4,51.8*,30.4,0.6,14.4,22.6,
S=c1[nH]nc(-c2ccco2)n1/N=C/C=C/c1ccco1,-1.0,73.4*,-7.6,-0.8,32.8*,1.8,AS interf DR=>6.48
COc1cc(NC(=O)Nc2ccc(F)cc2F)cc(OC)c1,0.1,16.5,-3.1,1.1,nt,nt,
CCC(=O)c1ccccc1OCCCN1CCN(Cc2ccccc2)CC1,-0.1,55.7*,3.8,1.0,3.6,19.8,
CCc1ccc(CN2CCN(Cc3cccc(OC)c3OC)CC2)cc1,-0.5,63.7*,-4.9,-1.1,8.0,15.1,
Cc1ccc(OCCN2CCCC(C)C2)c([N+](=O)[O-])c1 (stereo not given),-0.1,58.3*,8.5,-0.6,12.5,11.6,
CCOC(=O)N1CCc2c(sc(NC(=O)Cc3ccccc3)c2C(N)=O)C1,0.2,17.0,-2.9,-0.9,nt,nt,
Nc1nonc1-c1noc(Cc2ccccc2)n1,0.0,0.6,-20.9,0.9,nt,nt,
Cc1cc(C)c(C)c(S(=O)(=O)Nc2ccc(C(=O)NCc3ccccn3)cc2)c1C,0.9,11.2,-4.5,0.5,nt,nt,

# Assay outcomes as filed in PubChem BioAssay.
